# Measurements from PubChem BioAssay (NCATS).
# Records with an inconclusive call do not appear. Entries that show only a call come without a potency. Calls of active or inactive are those of the source. Calls come from the whole dose curve; as a rule, active = well fitted inhibition curve with a large enough effect; inconclusive = small, poorly fitted or top-dose-only effect; inactive = flat fitted curve, though single readings scatter.
# Target: Calcium and integrin-binding protein 1 (Homo sapiens) (UniProt Q99828)
# Experiment: Primary qHTS for Identification of Calcium Integrin Binding Protein 1 (CIB1) Competitor (AID 1508620);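 note: GST tagged CIB1 binding a fluorescein labelled alphaIIb integrin peptide tracer; top concentration of the series differs between compounds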
# Settings: CIB1-GST / FITC-alphaIIb peptide fluorescence polarization; series mostly up to 114 µM
# Procedure, shortened: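 CIB1-GST (1 uM final) and compound incubated 15 min at room temperature before adding FITC-alphaIIb peptide tracer (100 nM final). Competition for binding read by fluorescence polarization (ex 480, em 540) after another 15 min at room temperature.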
# Calcium and integrin-binding protein 1 (Homo sapiens), sequence (Q99828 whole entry, looked up): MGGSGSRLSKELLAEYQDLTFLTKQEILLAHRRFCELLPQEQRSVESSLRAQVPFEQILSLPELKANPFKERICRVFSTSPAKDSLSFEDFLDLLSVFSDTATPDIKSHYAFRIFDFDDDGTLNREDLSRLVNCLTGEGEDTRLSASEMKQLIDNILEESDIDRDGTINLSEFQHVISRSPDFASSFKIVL
row,SMILES,Potency
1,COc1ccc(C2=Nn3c(nnc3-c3ccccc3F)SC2)cc1OCC1CC1,inactive
2,Cc1cnc(-c2ccccc2C(C)O)nc1NCc1ccc(-c2cccnc2)cc1 (stereo not drawn),inactive
3,Cc1nnc2sc(-c3cccc(NC(=O)c4ccc(-c5cccc(Cl)c5)o4)c3)nn12,inactive
